Screening data (PubChem BioAssay)
Sampled rows, rich in hits. Any-hit rate of the full collection: about 3.2%.
MEKK2 mut-MEK5 – MEK5 binding signal on mutant MEKK2 PB1, primary screen, biochemical, multiplex bead flow cytometry, Alexa488-MEK5. Alexa488-MEK5 binding to MEKK2 mutant. percent response, % at 10 µM. 0.35% of 290,000 active. AID 1530, 2009; in the data active = percent response above about 24%, passing the limit was not always enough
NRP1-CendR mod – modulators of CendR peptide binding to NRP-1, primary screen, biochemical, fluorescence polarization, uHTS. FAM-RPARPAR peptide binding to NRP-1. inhibition, % at 25 µM. 0.85% of 360,000 active;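 active = inhibition or corrected inhibition above about 18%, plus a signal ratio from 0.5 to 1.5, limit read from the data, passing the limit was not always enough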
MEKK3 PB1 HTS – modulators of MEKK3-MEK5 PB1 binding, primary screen, biochemical, wildtype MEKK3, multiplex bead flow cytometry, Alexa488-MEK5; Mitogen-activated protein kinase kinase kinase 3 (Homo sapiens), Q99759; bead-based flow cytometry, Alexa488-MEK5 binding to MEKK3; actives lie on both sides; 0 = blocked by unlabeled MEK5, 100 = vehicle; binding response (% of control), % at 10 µM; 1.4% of 290,000 active;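 active = binding response more than 3 SD above or below the average of its plate-row segment, actives on both sides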;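 also: Alexa488 bead fluorescence after subtracting the streptavidin-only scavenger bead signal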
SKN-1 inh – suppressors of acrylamide-induced Pgst-4::GFP reporter in worms, primary screen, SKN-1 inhibitor project, whole organism, uHTS, GFP/RFP fluorescence ratio, strain VP596; C. elegans VP596 Pgst-4::GFP/RFP ratio, 24 h; inhibition, % at 21.8 µM; 0.49% of 360,000 active;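 active = interference check ratio from 0.5 to 1.5 plus GFP to RFP signal ratio inhibition reaching or exceeding a fixed threshold, cut at about 30% in these data, passing the limit was not always enough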
MEKK2 WT-MEK5 – modulators of MEK5 binding to wildtype MEKK2, primary screen, biochemical, multiplex bead flow cytometry, Alexa488-MEK5; binding response (% of control), % at 10 µM; Alexa488-MEK5 binding to MEKK2 WT; actives lie on both sides; AID 1531, 2009; 1.1% of 290,000 active; in the data active = binding response below about 67% or above about 130%
MEKK2wt confirm – modulators of MEK5 binding to wildtype MEKK2, confirmation, biochemical, single concentration, multiplex bead flow cytometry. 2.4% of 5,900 active. Alexa488-MEK5 binding to MEKK2 WT; actives lie on both sides. binding response (% of control), % at 10 µM. AID 1892, 2009. shares compounds with MEKK3 PB1 HTS; in the data active = binding response below about 16% or above about 210%; inactive = in between
MEKK2mut confirm – mutant MEKK2 PB1-MEK5 binding signal retest – biochemical, single concentration, multiplex bead flow cytometry, confirmation; Alexa488-MEK5 binding to MEKK2 mutant; percent response, % at 10 µM; shares compounds with MEKK3 PB1 HTS; AID 1893, 2009; 2% of 5,900 active; in the data active = percent response mostly above about 71%, no sharp cut-off; inactive = mostly below about 38%;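 also: higher means compound restores mutant binding toward wildtype level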
MEKK3-MEK5 inh – MEKK3 wild-type PB1 binding to MEK5, inhibitors, confirmation, biochemical, bead multiplex flow cytometry, single concentration, wildtype; shares compounds with MEKK3 PB1 HTS; AID 1894, 2009; Alexa488-MEK5 binding to MEKK3; stronger effect = lower value; binding response (% of control), % at 10 µM; 1.8% of 5,900 active;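 active = binding response below 72% of control, or above a set upper limit, though filed actives all read lower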;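 also: 100% = DMSO only wells and 0% = binding blocked by excess unlabeled MEK5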
An asterisk follows results filed as active; nt = no result given; ! = not confirmed by another sample; [ ] = dose if it differs, or a comment.

SMILES | MEKK2 mut-MEK5 | NRP1-CendR mod | MEKK3 PB1 HTS | SKN-1 inh | MEKK2 WT-MEK5 | MEKK2wt confirm | MEKK2mut confirm | MEKK3-MEK5 inh
O=C1CCCN2N=C(SCC(=O)N3CCCCC3)SC2=N1 | -1 | -2 | 109 | -6 | 107 | nt | nt | nt
COc1cccc(N2CC(NS(=O)(=O)c3ccc4ccccc4c3)CC2=O)c1 (stereo not drawn) | nt | 1 | nt | 0 | nt | nt | nt | nt
CC(C(=O)c1ccc(-c2ccccc2)cc1)[n+]1ccccc1 (stereo not drawn) | 0 | 8 | 98 | 11 | 102 | nt | nt | nt
Cc1c(C(=O)Nc2ccc(Cl)cc2)c2ccccn2c1C(=O)c1ccccc1 | 5 | -3 | 126* | -16 | 116 | 83 | -4 | 87
CC1(C(=O)Nc2ccc3c(c2)OCCO3)CN(S(C)(=O)=O)CC(=O)N1CCc1ccc(O)cc1 (stereo not drawn) | nt | 2 | nt | -15 | nt | nt | nt | nt
O=C(OCCNc1nc(-c2ccccc2)nc2ccccc12)c1ccncc1 | 7 | 0 | 146* | 5 | 133 | 93 | -9 | 88
COc1cc(OC)c2c(-c3ccccc3)cc(=O)oc2c1C(CCN1CCCCC1)c1ccc(N(C)C)cc1 (stereo not drawn) | 20 | 3 | 127 | 3 | 183* | 154 | 34 | 104
COc1cc(/C=C/c2ccc3cccc(OC)c3n2)c(O)c([N+](=O)[O-])c1 | -15 | -12 | 50*[inhibitor] | -3 | 55*[inhibitor] | 94 | -7 | 92
CCOC(=O)/C(=N\Nc1ccc(Cl)cc1)c1csc(Nc2ccccc2)n1 | 8 | 17 | 109 | -9 | 135* | 134 | 10 | 105
COc1cc2[nH]c3c(Cl)ncnc3c2cc1OC | 1 | 8 | 71*[inhibitor] | 6 | 94 | 108 | 14 | 103
CN(Cc1ccccc1)S(=O)(=O)c1ccc2c(c1)n(C)c(=O)n2C | -41 | -3 | 2.0*[inhibitor] | -32 | 1.0*[inhibitor] | 101 | 5 | 103
C=CCNC(=O)CSc1nc2cc(C(=O)OCC)ccc2n1CC | 7 | 6 | 107 | 12 | 106 | nt | nt | nt
COc1ccc(C[C@H]2CN3C(=NC[C@@H]3Cc3ccccc3)N2C[C@H](C)NC(=O)CCC2CCCCC2)cc1 | 7 | nt | 109 | nt | 92 | nt | nt | nt
O=C1CC(N2CCN(Cc3ccc4c(c3)OCO4)CC2)C(=O)N1c1cccc2ccccc12 (stereo not drawn) | -2 | -1 | 96 | 12 | 102 | nt | nt | nt
CC1(C)CC(=O)C2=C(C1)Nc1[nH]c(=S)[nH]c(=O)c1C2c1ccccc1 (stereo not drawn) | -1 | -1 | 106 | -8 | 102 | nt | nt | nt
Cc1c2cc(O)c(=O)cc-2oc2cc(O)c(O)cc12 | -6 | 132 | 54*![inhibitor] | 46 | 25*![inhibitor] | 77 | -21 | 64*
CC(C)CC1C(=O)N(Cc2cn(CCC3OCCCO3)nn2)CCS(=O)(=O)N1Cc1ccc(-c2ccc(Cl)c(Cl)c2)cc1 (stereo not drawn) | nt | 17 | nt | 18 | nt | nt | nt | nt
Nc1cc(N)cc(C(=O)c2ccccc2)c1 | nt | 17 | nt | 9 | nt | nt | nt | nt
COc1ccc(NS(=O)(=O)c2cc(C(=O)N3CCN(C(C)=O)CC3)ccc2Cl)cc1 | -2 | 16 | 71*[inhibitor] | 7 | 77 | 102 | 4 | 104
O=C(CCl)N=c1sccn1Cc1ccccc1Cl | -21 | -7 | 86 | 2 | 90 | nt | nt | nt
